Values joined by “and” are separate entries in the source; they are usually repeats but may differ in a detail not shown here. Identical values can stand only once. The panel holds about 83,000 compounds, 20% with a hit somewhere; the sample as a whole holds those more often.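 Single-dose data. Exposure time 48 hours. Values below 10 considered active.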 A number with no mark means an inactive call. Active and inactive are the calls of the source.
The compounds below were run on MDA-MB-468 breast (assay: NCI-60 one-dose screen, 48 h (100 = growth as untreated, 0 = no growth, -100 = all killed)). Conditions: 10 µM unless noted.
With CCOC(=O)Nc1cc2c(c(N)n1)N=C(c1ccccc1)CO2 the growth was 2.06% (active).
CSc1nc2sc3c(c2c(=O)n1-c1ccc(C(C)C)cc1)CCC(=O)C3 was tested, and the growth was -16.5% (active).
In the case of CCN(CC)CCCC(CNc1ccnc2cc(Cl)ccc12)c1ccc(Cl)cc1 (configuration not stated), the growth is reported as -78.1% (active) and -70.5% (active).
C(=N\Nc1ncc(-c2cc3cc4c(cc3o2)OCO4)s1)/c1c[nH]c2ccccc12 was tested, and the growth was 0.523% (active).
In the case of O=C(/C=C/c1cccs1)Nc1ncc(Cc2ccc(Cl)c(Cl)c2)s1, the growth is reported as 58.2%.
In the case of COc1ccc(CN2C(=O)/C(=C\C(=O)c3ccc(OCCN4CCCCC4)cc3)c3ccccc32)cc1, the growth is reported as 53.3%.
CCOC(=O)Nc1ccc2c(ccn2C(=O)c2cccc(F)c2)c1 showed a growth of 34.5%.
O=C1CCCCC1(c1ccccc1)c1ccccc1 was tested, and the growth was 98.4%.
Compound CN1CCN(C2=C(Cl)C(=O)c3ccccc3C2=O)CC1 has a growth of 57%.
With CCN1CCN(C(=O)[C@]23CCC(C)(C)C[C@@H]2C2=CC[C@@H]4[C@@]5(C)C/C(=C/c6ccncc6)C(=O)C(C)(C)[C@@H]5CC[C@@]4(C)[C@]2(C)CC3)CC1 the growth was -49.8% (active).
O=C(NNc1nc2cc(F)ccc2n2c(CN3CCOCC3)ccc12)c1ccccc1 was tested, and the growth was -27.9% (active).
CCCN1C(=O)N(CCC)C2C1NN=c1s/c(=C3\C(=O)N(C(C)C)c4ccccc43)c(=O)n12 (configuration not stated) gave a growth of 35.7%.
For CCN(CC)c1ccc2[nH]c3c(C(N)=O)cc(=O)c(=O)c=3oc2c1, the growth was -38.4% (active).
Work on O=C(CI)OCC(COC(=O)CI)OC(=O)CI yielded a growth of 51.6%.
For O=C1C(Cl)=C(Nc2cccc3ccccc23)C(=O)c2ccccc21, the growth was -3.45% (active).
With COc1ccc(-c2nc(NCCO)[nH]c(=O)c2C#N)cc1 the growth was 112%.
Compound Cn1c([N+](=O)[O-])cnc1/C=C1\Oc2ccc(Br)cc2C1=O has a growth of 13.1%.
With O=C(Nc1ccc(Nc2ncccn2)cc1)NC1C=c2ccccc2=CC1 (configuration not stated) the growth was 110%.
With COc1cc2nc(-c3ccc(C(F)(F)F)cc3)cc(OCCCN3CCC(O)CC3)c2cc1OC the growth was 44%.
CCc1ccc(NC(=O)N[C@@H](Cc2cc(F)cc(F)c2)C(=O)N[C@@H]2C(=O)N3C[C@H](O)C[C@H]3C(=O)N3CCOC[C@H]3C(=O)N[C@@H](C)C(=O)N3C[C@H](C)C[C@H]3C(=O)O[C@H]2C)cc1 was tested, and the growth was 14.8%.
In the case of COc1ccc(-c2ccc(-c3ccc(C(=N)N)cn3)s2)cc1Cl, the growth is reported as -68.5% (active).
In the case of Cc1ccc(-c2cc(-c3ccc(Cl)cc3)nc(NC(=O)c3cccnc3)n2)cc1, the growth is reported as 106%.
With COc1cc2c(c(OC)c1OC)C(=O)N[C@@H]1[C@@H](O)[C@@H](O)[C@H](O)C[C@@H]21 the growth was 102%.
Cc1cc(NCCCN(C)C)c2ccc3c(ccc4c(NCCCN(C)C)cc(C)nc43)c2n1 was tested, and the growth was -88.9% (active).
For O=c1[nH]c(NCc2nnnn2-c2ccc(Br)cc2)nc2sc3c(c12)CCCC3, the growth was 96.9%.
For COc1ccccc1-n1c(-c2ccc(O)cc2C)cn2c3c(=O)[nH]c(=O)n(C)c3nc12, the growth was 88.6%.
Cc1ccc(/C=N/NC(=O)CSc2nc3ccccc3c(=O)n2Cc2ccc(S(N)(=O)=O)cc2)cc1 showed a growth of 81.2%.

Source: PubChem BioAssay (NCI)
